# Source: the OligoGym collection
# Target: ARF4
# Experiment: pooled miR-30 sensor sort-seq; sequence = guide strand
# Conditions: shRNA
# Also: reference of the scale not given here.
row,Sequence,sensor-assay potency score (higher = more potent)
1,TTTTCTGCAGCTCATCTGCTAC,-0.921
2,TAGCATTTGGCAAATCCTGTTT,-0.434
3,TTTATCAAACATGTCCTTGGTT,0.237
4,TTTATCTGTCATTTCACTGATG,-0.303
5,TTGAACATACCATGTTCTGTTA,-0.718

# Target: ARHGAP18
# Experiment: as above
# Conditions: shRNA
row,Sequence,sensor-assay potency score (higher = more potent)
1,TTCTCCTTTCTTGAGAGTCTGG,-0.587
2,TTATTTACACTCTTGACTCAGC,-0.0105
3,TTGCACTCGAATCACTCCCTGA,-0.442
4,TTTCTTTTGATTCTCTCTGTTG,-0.646
5,TTTGACAACAACCACCTCTTGA,0.34
6,TTGGTTTACAATAAACTTGGGA,0.294
7,TTTGCTTCTAGTTCTTGGCAAA,-1.24
8,ATTTGTACTCTTATCTTGCTTT,0.153
9,TTCTATCCAATAGTCTTCCATA,-1.16
10,TTTATTTACACTCTTGACTCAG,0.18
11,TTCTCCATAACTTTGATGGTGG,-0.384
12,TAAAAACACAATGCTTTCCTGT,0.106

# Target: ARHGAP21
# Experiment: as above
# Conditions: shRNA
row,Sequence,sensor-assay potency score (higher = more potent)
1,TTTCATTGCAAACACACACTGC,-0.187
2,TAAACTGCGACACAGATCCCAC,-0.61
3,TAAACTATCTAATCTTTCTTGT,0.258
4,TTGTTGAGTCACTAGTAGCTGA,-0.152
5,TTAAACTATCTAATCTTTCTTG,0.206
6,TTTAGTATCATTGTGACACTGT,0.875
7,TTATTTTTTGAGACCTCGCAGG,-0.693
8,TATCTGACTTGAATCTAGCTGA,0.41
9,TTCTATTGGATAACAAATCTAC,-0.588
10,TTGTATATCAATATCAGCCATT,-0.872
11,TAAATCTGAAGTACCAGCGTTT,0.202
12,TAGACTTCCACTATCTGACTTG,0.173

# Target: ARHGAP30
# Experiment: as above
# Conditions: shRNA
row,Sequence,sensor-assay potency score (higher = more potent)
1,TCTTGCTACACATTGCACTGGG,0.852
2,TTTGGCACAGTCAACCTCCAGG,-0.36
3,TTAATCTGGATTTAAAAGGGAC,-0.482
4,TTGTGTCGGAGACAAGTTCAGG,-1.32
5,TGAATCTTGCTACACATTGCAC,-1.12
6,TTGACCTTCACTAGAGTGGGAC,-0.00464
7,TTATTCTGAGACATTGACCTTC,0.266
8,TTGTTGGATTTATCCTCCCTGT,-0.894
9,TAGAGTTGGGCACTACAGCTGC,-0.34
10,AAGAGGATCGAGAAGCTCGGGA,-0.319
11,TAGGTCATCATAGGCACTCAGG,-1.26
